From the supplement of paper PMC12669032
Unmarked numbers belong to inactive results.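 The calls were made as follows: active = AUC reduced over 20% with Padj below 0.05 in at least 2 of 3 replicates; inactive = otherwise.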

Assays:
Roseburia intestinalis = assay: growth AUC relative to DMSO control (median of replicates) (fraction); higher = more growth (less inhibition), active = hit call of the paper; conditions: 20 µM; 24 h
Summary of the method: (§1)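 OD600 was recorded every hour for 24 h in anaerobic monocultures of gut bacteria kept at 37 °C in mGAM, seeded at OD600 0.05 and given 20 µM compound in 1% DMSO. The area under each growth curve was scaled to the plate median of solvent-only wells, or to row and column medians for the industrial chemical plate. Before this step, the minimum OD was set to 0. Reported values are medians of three biological replicates run on separate days.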

Streptococcus salivarius = assay: as above; conditions: 20 µM; 24 h
Summary of the method: as §1

Row | Structure (SMILES) | growth AUC (Roseburia intestinalis) | growth AUC (Streptococcus salivarius)
1 | Cc1occc1C(=O)Nc1ccccc1 | 0.996 | 0.995
2 | CC(C)[C@H](C(=O)O[C@H](C#N)c1cccc(Oc2ccccc2)c1)c1ccc(Cl)cc1 | 0.913 | 0.948
3 | CCC(C)c1ccccc1OC(=O)NC (stereo not drawn) | 0.963 | 1.04
4 | O=P(OCCCl)(OCCCl)OCCCl | 0.928 | 1.03
5 | C#CCC1=C(C)C(OC(=O)C2C(C=C(C)C)C2(C)C)CC1=O (stereo not drawn) | 0.921 | 0.959
6 | CN(C)C(CSS(=O)(=O)[O-])CSS(=O)(=O)O.[Na+] | 1.06 | 0.979
7 | Oc1ccccc1-c1ccccc1 | 0.939 | 1.04
8 | CNC(=O)O/N=C(\SC)C(=O)N(C)C | 0.997 | 1.02
9 | CCOP(=S)(OCC)SCS(=O)(=O)CC | 0.947 | 1.01
10 | CCNc1nc(NC(C)(C)C)nc(SC)n1 | 1.07 | 0.984
11 | c1ccc2c(c1)ccc1c3ccccc3sc21 | 0.964 | 1.05
12 | CNC(=O)O/N=C(\C)C(C)S(C)(=O)=O (stereo not drawn) | 0.95 | 0.972
13 | O=C(NC(=O)c1c(F)cccc1F)Nc1ccc(Oc2ccc(C(F)(F)F)cc2Cl)cc1F | 1.1 | 0.985
14 | CCOP(=S)(OCC)Oc1cnccn1 | 0.976 | 1
